Here are results for 59 compounds from PubChem BioAssay AID1508602 (The Scripps Research Institute Molecular Screening Center, 2020).

Among all 650,000 compounds or so, about 6,800 (1%) were called active. For the sample, actives were picked, then their nearest neighbours and some compounds at random. A number with no mark means an inactive call. Cut-off read from the data, not from the text of the source: active = activation above about 4.9%; inactive = the rest.

Sequence of G-protein coupled receptor 151 (Homo sapiens) (Q8TDV0 whole entry, looked up): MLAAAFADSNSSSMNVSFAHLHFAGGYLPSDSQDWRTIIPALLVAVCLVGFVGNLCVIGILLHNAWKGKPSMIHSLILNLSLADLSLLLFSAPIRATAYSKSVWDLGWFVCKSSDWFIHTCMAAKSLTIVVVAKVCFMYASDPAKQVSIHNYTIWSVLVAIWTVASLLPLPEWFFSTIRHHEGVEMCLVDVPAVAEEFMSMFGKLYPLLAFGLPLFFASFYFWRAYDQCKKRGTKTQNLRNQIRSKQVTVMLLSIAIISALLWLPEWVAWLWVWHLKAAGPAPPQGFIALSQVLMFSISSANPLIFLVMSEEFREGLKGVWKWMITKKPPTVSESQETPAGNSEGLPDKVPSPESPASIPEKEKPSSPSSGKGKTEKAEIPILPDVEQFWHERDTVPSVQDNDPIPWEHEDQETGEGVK

This test has as its target G-protein coupled receptor 151 (Homo sapiens) (UniProt Q8TDV0). The experiment in a line: activates the human receptor GPR151, primary screen, cell-based, PathHunter beta-arrestin, luminescence (AID 1508602).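 Note: 0% = median of compound wells and 100% = cells with positive control.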 The following applies: PathHunter beta-arrestin GPR151 cells, at 11.2 µM, stronger effect = higher value.
For `O=C1CCN(Cc2cc(F)cc(F)c2)CCN1Cc1ccc(Cl)s1`, the activation is -0.0282%.

As for `CN1CCN(CC(O)COCc2ccc3c(c2)OCO3)CC1` (centres undefined), the activation is 10.1% (active). Consider `Cc1cccc(CNc2nc3nc(C)cc(C)n3n2)c1`, for which the activation was -0.819%. `CCOc1ccc(-c2ccc(SCC(=O)Nc3cc(C)on3)nn2)cc1`: the activation is 1.58%. As for `CC(=O)Nc1cccc(-c2cnc3[nH]c(=O)n([C@@H](C)c4ccccc4)c3n2)c1`, the activation is 0.0611%. Regarding `CC(C)CC(=O)Nc1ccc(NC(=O)CC(C)C)c(Cl)c1`, the activation was 0.466%.

Consider `COC(=O)c1cc(CNC(=O)c2cc3ncccn3n2)cc(NC(=O)Cc2ccsc2)c1`, for which the activation is -0.0871%. As to `CCCOC(=O)C1=C(C)NC(=O)NC1c1ccccc1` (centres undefined), the activation is -1.76%. In the case of `O=[N+]([O-])c1ccc(-n2c(-c3ccccc3)nnc2-c2ccccc2)cc1` it was -0.192%.

`CC(C)C[C@H]1NC(=O)[C@@H]2C[C@H](NCc3cc(F)ccc3F)CN2C1=O`: the activation was -0.818%. In the case of `CCN1/C(=C/c2ccc3cc(C)ccc3[n+]2CC)Sc2ccc(-c3ccccc3)cc21` it was 18.5% (active). Take `O=C(NCCc1ccsc1)c1ccccc1Cl`: the activation is -3.26%. As to `O=C(O)COc1ccc(N2C(=O)C(=O)/C(=C(\O)c3ccccc3)C2c2ccc(Cl)cc2Cl)cc1` (centres undefined), the activation is 6.19% (active).

Consider `COc1cc(C2C3=C(CC(C)(C)CC3=O)Nc3ccc4ncccc4c32)ccc1OC(C)=O` (centres undefined), for which the activation was -0.317%. In the case of `CCOCCn1c(=O)c2c(nc3n2CCCN3c2ccc(Br)cc2)n(C)c1=O` it was 0.326%.

For `Cc1ccc(N2C(=O)CC(N3CCN(Cc4ccc(Cl)cc4)CC3)C2=O)cc1Cl` (centres undefined), the activation was 5.11% (active). Regarding `Cc1nc(=S)[nH]c(C)c1CCC(=O)O`, the activation is 0.381%. Take `COC(=O)C1=CN(Cc2ccc(F)cc2)C=C(C(=O)OC)C1c1ccc(OC)c(OC)c1`: the activation is -0.344%.

As for `CCOc1ccccc1CNn1c(-c2ccc(OC)cc2)nc2ccccc2c1=O`, the activation is -1.68%.

On to `Fc1ccc(C2Oc3ccc(Cl)cc3C3CC(c4cccs4)=NN32)cc1` (centres undefined), for which the activation is 0.238%. In the case of `O=C(c1ccccc1)N1CCN(c2nc3ccccc3o2)CC1`, the activation is 0.594%. As for `Cc1cc(Cl)ccc1OCc1nc(-c2ccccc2)no1`, the activation was 1.48%. For `Cc1cccnc1CN1CCN(C(=O)Cn2nnnc2CN(C)C(C)C)CC1`, the activation was -1.06%. For `CCc1ccc(-n2c(C)c(C)n3c4c(=O)n(CC)c(=O)n(C)c4nc23)cc1`, the activation is 5.92% (active). Consider `COc1ccccc1/C=C(/C#N)c1nc2ccccc2[nH]1`, for which the activation is -0.79%. With `CCCCc1ccc(-c2nc(C=Nc3ccc(C(C)=O)cc3)c(O)o2)cc1`, the activation was -0.204%. `CC1CCCC(NCc2c(C(=O)O)n(Cc3ccc(F)cc3)c3ccccc23)C1C` (centres undefined): the activation is 0.786%. `CCN(CC)C(=O)C1CCCN(c2cc(N)nc(N)n2)C1` (centres undefined): the activation was 6.79% (active). With `CCc1cccc(C)c1NC(=O)/C=C/C(=O)O` the figure was 0.671%; with `Cc1cc(N2C(=O)c3ccc(Oc4ccc(NC(=O)CSc5ccc(Cl)cc5)cc4)cc3C2=O)no1`, 1.59%; with `Cc1nnc(C)n1/N=C/c1ccc(Br)cc1`, 0.537%. In the case of `CCOC(=O)C1=CN(Cc2ccc(Cl)cc2)C=C(C(=O)OCC)C1c1cc(Br)c(O)c(OC)c1`, the activation was 3.19%. In the case of `CC(C)CNC(=O)c1ccccc1NC(=O)c1ccc([N+](=O)[O-])cc1`, the activation is 1.87%. In the case of `COc1ccc(C(=O)Nc2ccc(S(=O)(=O)N(C)C3CCCCC3)cc2)cc1` it was -0.159%; in that of `O=C(CSc1nnc(Cc2ccccc2)o1)c1ccc([N+](=O)[O-])cc1`, -0.861%; in that of `Cc1ccc(NC(=O)Cn2cc(-c3ccccc3)c(N3CCOCC3)n2)c(C)c1`, 4.93% (active). In the case of `O=C(c1cc(=O)oc2cc(OCc3ccccc3)ccc12)N1CCN(c2ccccn2)CC1` it was -0.0035%; in that of `c1ccc(-c2ccc(OCCCNCCN3CCOCC3)cc2)cc1`, 7.78% (active); in that of `Fc1ccccc1OCCSc1nc2ccccc2o1`, 4.92% (active). As to `CC(C)c1ccc(N2C(=O)C3C(C2=O)C2(c4ccccc4)C(=O)C3(c3ccccc3)C(c3ccccc3)=C2c2ccccc2)cc1` (centres undefined), the activation was 2.7%. Turning to `Cc1sc(NC(=O)Cc2ccc([N+](=O)[O-])cc2)c(C#N)c1-c1ccccc1`, the activation was -0.519%. For `Cc1ccc(N=Cc2c(NCc3ccco3)nc3c(C)cccn3c2=O)cc1`, the activation is -0.949%. Consider `COc1ccc(Cl)cc1/C=N/NC(=O)CNc1ccc(C)cc1`, for which the activation was 0.958%. In the case of `Cn1ncc2c(NNC(=O)Cc3cccc4ccccc34)ncnc21` it was 6.03% (active); in that of `COc1ccc(/C=N/N2CCN(c3ccccn3)CC2)cc1`, 0.849%. With `CCOC(=O)c1c(NC(=O)Cc2ccc([N+](=O)[O-])cc2)sc(C)c1C`, the activation was -0.865%. In the case of `CC12CCC(C(=O)NC3CCCCC3)(OC1=O)C2(C)C` (centres undefined), the activation is 4.96% (active).

For `CCc1ccc(CN2CCCC(CO)(Cc3cccc(OC)c3)C2)o1` (centres undefined), the activation was 0.911%. In the case of `O=C(/C=C/c1cccc([N+](=O)[O-])c1)Nn1c(-c2cccs2)nc2ccccc2c1=O`, the activation was 1.05%. For the compound `COc1cn2c(cc1=O)C(=O)N(CCNC(=O)c1cccc(F)c1)CC2`, the activation is 0.552%.

Regarding `Oc1oc(-c2cccc3ccccc23)nc1C=Nc1ccc2ccccc2c1`, the activation was -1.09%. As to `COc1cc(-c2coc3cc(O[C@@H]4O[C@H](CO)[C@@H](O)[C@H](O)[C@H]4O)c(OC)c(O)c3c2=O)cc(O)c1OC`, the activation was 8.99% (active). Turning to `Cc1ccc(C(=O)COc2ccc(C#N)cc2)c(C)c1`, the activation was 0.546%. In the case of `Cc1nc(SCC(=O)Nc2cccc3ccccc23)n[nH]1` it was -0.295%; in that of `O=c1[nH]c(=S)[nH]c(O)c1C=Nc1ccc(F)c(Cl)c1`, 5.26% (active). With `O=C(N/N=C\c1ccccc1Cl)c1ccccn1` the figure was -5.29%; with `C=CCN(c1ccc(C(=O)Nc2ccc(OCc3ccccc3)cc2)cc1)S(C)(=O)=O`, 5% (active). As to `Cc1ccc(NC(=O)CSc2nnc(-c3ccc(N)cc3)n2C)cc1Cl`, the activation is 5.78% (active). Consider `CCN1CCN(c2cc(Nc3cc(OC)c(OC)c(OC)c3)c3c4c(onc24)-c2ccccc2C3=O)CC1`, for which the activation was -0.784%.
